Compound activity from PubChem.
PTK2B oligo ant – blocks oligomerization of human Pyk2 in cells; z-score (the deposit names both 25 µM and 10 µM); Q14289; 0.83% of 99,000 active; Q293 cells, Pyk2 FERM NanoBiT luminescence; hits give low values;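 active means Z-score of -3 or lower, scaled per plate to the spread of control and sample wells; inactive means z-score above -3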;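 further: negative z-score means lost luminescence so less FERM oligomerization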
CD11b adhes inh – CD11b/CD18-fibrinogen binding inhibition; inhibition, % at 10 µM; K562 CD11b/CD18 adhesion to fibrinogen, ATPlite luminescence; Mn2+ added to activate the integrin; AID 1497; P05107+P11215; 0.54% of 93,000 active;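 active means primary inhibition of 50% or more at 10 µM, then 40% or more on retest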
CD11b adhes enh – CD11b/CD18-fibrinogen binding enhancement. K562 CD11b/CD18 adhesion to fibrinogen, ATPlite luminescence. activation, % at 10 µM. 0.07% of 93,000 active;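 active means 10 µM primary screen giving 50% or more activity, confirmed by 40% or more on retest at that dose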
Cav3 T inh – inhibitors of human Cav3.2 T-type calcium channel | 4% of 100,000 active | B-score at 10 µM | Cav3.2-expressing cells, Fluo-4 calcium fluorescence FDSS; hits give low values;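 active means single-dose well whose peak fluorescence ratio is a statistical outlier from its plate by either plate-standardised score or position-corrected B-score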
E coli RNAP – Escherichia coli RNA polymerase inhibition | P0A8V2 | E. coli RNA polymerase, fluorescence transcription assay | inhibition, %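 (tested at 10 µM)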 | 0.2% of 62,000 active; in the data active means inhibition above about 20%;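 further: 0% = enzyme without compound and 100% = no enzyme blank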
Target sequence (P0A8V2 whole entry, looked up): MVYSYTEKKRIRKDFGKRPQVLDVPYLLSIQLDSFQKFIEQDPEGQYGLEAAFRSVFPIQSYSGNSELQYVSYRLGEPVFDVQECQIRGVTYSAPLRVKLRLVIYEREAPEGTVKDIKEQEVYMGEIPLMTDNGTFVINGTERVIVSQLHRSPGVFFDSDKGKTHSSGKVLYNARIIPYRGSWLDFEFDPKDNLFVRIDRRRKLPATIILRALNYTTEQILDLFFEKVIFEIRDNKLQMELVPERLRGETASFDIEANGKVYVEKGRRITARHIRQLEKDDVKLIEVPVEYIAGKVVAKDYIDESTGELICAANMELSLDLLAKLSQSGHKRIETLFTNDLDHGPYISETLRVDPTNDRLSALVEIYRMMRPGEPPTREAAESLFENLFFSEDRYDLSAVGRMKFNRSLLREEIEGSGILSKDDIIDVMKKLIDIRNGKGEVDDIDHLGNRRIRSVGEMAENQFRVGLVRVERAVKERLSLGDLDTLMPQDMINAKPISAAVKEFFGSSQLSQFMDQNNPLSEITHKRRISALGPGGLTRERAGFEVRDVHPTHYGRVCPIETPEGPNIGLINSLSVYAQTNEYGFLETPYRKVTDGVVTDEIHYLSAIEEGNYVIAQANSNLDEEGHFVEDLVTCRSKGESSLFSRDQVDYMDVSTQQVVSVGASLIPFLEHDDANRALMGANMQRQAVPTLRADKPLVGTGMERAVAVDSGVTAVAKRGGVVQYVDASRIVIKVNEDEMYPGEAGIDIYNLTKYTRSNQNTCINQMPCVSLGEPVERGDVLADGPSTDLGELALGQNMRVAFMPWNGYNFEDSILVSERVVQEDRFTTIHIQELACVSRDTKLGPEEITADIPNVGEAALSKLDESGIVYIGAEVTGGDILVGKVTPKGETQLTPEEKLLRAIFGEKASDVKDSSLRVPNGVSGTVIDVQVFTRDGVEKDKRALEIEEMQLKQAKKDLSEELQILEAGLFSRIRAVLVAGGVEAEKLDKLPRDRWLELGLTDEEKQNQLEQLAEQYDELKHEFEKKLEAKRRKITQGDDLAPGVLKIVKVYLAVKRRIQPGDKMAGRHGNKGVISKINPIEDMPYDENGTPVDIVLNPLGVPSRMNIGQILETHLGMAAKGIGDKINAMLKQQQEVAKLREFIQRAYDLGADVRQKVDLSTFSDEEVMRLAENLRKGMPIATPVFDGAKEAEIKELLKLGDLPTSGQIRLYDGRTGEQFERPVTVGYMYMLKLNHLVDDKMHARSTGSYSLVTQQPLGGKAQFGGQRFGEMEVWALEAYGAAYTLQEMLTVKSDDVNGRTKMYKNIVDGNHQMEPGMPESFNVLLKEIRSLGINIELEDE
* = called active by the depositor; nt = not tested or not shown. An excerpt weighted towards active compounds, which were near 4.2% of everything screened.

SMILES	PTK2B oligo ant	CD11b adhes inh	CD11b adhes enh	Cav3 T inh	E coli RNAP
CN(CC(CC(=O)Nc1nncs1)c1ccccc1)S(=O)(=O)c1ccc(Br)cc1 (configuration not stated)	nt	-10.0	-3.0	-9.53*	nt
O=S(=O)(Nc1nc(-c2sccc2Cl)cs1)c1cc(Cl)ccc1Cl	-2.63	nt	nt	-7.06*	nt
COC(=O)C1=C(C)NC2=C(C(=O)CCC2)C1c1cn(Cc2ccc(Br)cc2)nc1-c1ccccc1 (configuration not stated)	-2.33	-14.1	5.4	-7.32*	nt
COc1cc2c(cc1NC(=O)CSc1nc3ccccc3[nH]1)oc1ccccc12	-1.11	-15.9	-4.5	-0.774	nt
COc1ccc(CNC(=O)C(C)NC(=O)c2cc3ccccc3o2)cc1 (configuration not stated)	0.26	-27.1	-2.2	-0.546	39.1*
CC(COc1ccccc1Cc1ccccc1)N1CCCCC1 (configuration not stated)	nt	nt	nt	-2.93	nt
O=C(Cn1c2ccccc2c(=O)c2ccccc21)N/N=C/c1ccc(N2CCCC2)c([N+](=O)[O-])c1	nt	1.2	87.3	nt	nt
N#CC1=C(N)NC(SCc2ccc(Br)cc2)=C(C#N)C12CCCCC2	-2.26	nt	nt	nt	nt
CCOc1cc(-c2c(C#N)c(N)nc3c2CCCC3)ccc1O	-1.95	9.9	-1.6	-0.229	4.5
CCOc1ccc(CC(=O)NCc2ccc3c(c2)cc(C)n3C)cc1	nt	nt	nt	-8.15*	nt
Cc1ccc2c(c1)[nH]c1c(N3CCN(Cc4ccccc4)CC3)ncnc12	-2.75	43.2	-1.0	-4.91*	3.0
Cc1c(Cl)cccc1NC(=O)c1nc(C)n(-c2cc(OC(C)C)c(Cl)cc2Cl)n1	1.2	-2.0	-4.7	-11.6*	nt
COc1ccc(-n2c(Cc3cccs3)nnc2SCC(=O)Nc2ccc3c(c2)OCCO3)cc1	-2.02	-7.5	-0.7	-6.78*	3.0
Cc1ccc(Nc2nnc(-c3ccncc3)s2)c(Br)c1	nt	3.1	0.1	nt	nt
Cc1ccccc1NC(=O)/C(=C/c1ccco1)c1ccccc1	1.51	7.0	2.2	-1.73	nt
O=C(NCc1nc2ccccc2[nH]1)C1=C[C@H](c2ccc3c(c2)OCO3)C[C@H](OCc2ccc(CO)cc2)O1	nt	nt	nt	-1.38	nt
Cc1ccc(N(C(=O)CS(=O)CC(=O)Nc2ccc(F)cc2)C(C(=O)NC2CCCCC2)c2ccco2)cc1 (configuration not stated)	nt	3.3	0.9	nt	nt
CN(C)c1ccc([C@@H]2[C@@H]([N+](=O)[O-])[C@H]3C=Cc4ccccc4N3[C@H]2C(=O)c2ccc(Cl)cc2)cc1	nt	-7.9	88.3	nt	nt
CCCCSc1nc(NCc2ccco2)c2c3c(sc2n1)COC(C)(C)C3	-0.73	-9.7	5.5	-5.7*	nt
CCCSc1nc(NCc2ccco2)c2c3c(sc2n1)COC(C)(C)C3	0.79	nt	nt	-5.64*	nt
CCOC(=O)C1=NNC2(c3ccc(C)cc3)C(=O)N(c3ccc(Cl)cc3)C(=O)C12 (configuration not stated)	nt	-26.9	-0.2	nt	nt
O=C(NCc1ccco1)C(c1ccco1)N(Cc1cccs1)C(=O)Cn1nnc2ccccc21 (configuration not stated)	-3.82*	nt	nt	0.963	nt
COc1ccc(S(=O)(=O)N2CCOC2CNC(=O)C(=O)NCCCn2ccnc2)cc1OC (configuration not stated)	nt	nt	nt	2.24	nt
Clc1ccc(-c2nnc(-c3ccco3)o2)cc1	-0.11	-7.2	15.6	-4.52*	-10.1
CC(/C=N\NC(=O)Cn1c(C)nc2ccccc21)=C\c1ccccc1	0.57	nt	nt	nt	nt
SMILES	PTK2B oligo ant	CD11b adhes inh	CD11b adhes enh	Cav3 T inh	E coli RNAP
COc1cc(NC(=O)CN2C(=O)NC(C)(CCC(C)C)C2=O)cc(OC)c1 (configuration not stated)	-0.17	-4.1	-0.1	0.0145	7.0
COc1ccc(C(c2c(C)[nH]n(-c3ccccc3)c2=O)c2c(C)[nH]n(-c3ccccc3)c2=O)cc1OC	nt	51.6*	-4.4	nt	nt
CCCC(=O)O[C@H]1C[C@@H](C)N(C(=O)c2ccccc2)c2ccc(C)cc21	-1.08	-1.8	-0.7	-7.97*	nt
CC1=C(C(=O)OCc2ccc3c(c2)OCO3)C(c2ccc(F)cc2)NC(=O)N1 (configuration not stated)	-2.14	15.4	0.3	nt	4.2
O=C(Nc1ccccn1)c1ccc(COc2ccccc2Cl)o1	-1.05	nt	nt	-1.06	nt
COc1ccc(C2C(Oc3ccccc3C)C(=O)N2Cc2ccc(F)cc2)cc1OC (configuration not stated)	0.51	-32.8	-2.9	-4.66*	nt
COc1ccc(-c2c(C)nn3c(N4CCC(C(=O)NCCN(C)C)CC4)cc(C)nc23)cc1OC	-0.09	-18.0	1.5	3.13*	6.4
COc1ccc(-c2c3c(nc4sc5c(Cl)nc(C)nc5c24)CCC3)cc1	0.53	21.2	0.0	3.68*	nt
CC(C)c1ccc(NC(=O)N(CCc2nc3ccccc3[nH]2)C2CCCC2)cc1	-1.82	nt	nt	-6.57*	nt
COc1ccc(OC)c(Nc2cc(C)nc3ccccc23)c1	0.31	2.7	-1.1	-0.0948	4.1
CS(=O)(=O)c1ccc(CNC(=O)C2(C(F)(F)F)CC(CCCO)CCCO2)cc1 (configuration not stated)	nt	nt	nt	-0.092	nt
CC1(c2nnc(Cc3ccccc3)o2)CC(c2c(Cl)cccc2Cl)=NO1 (configuration not stated)	nt	nt	nt	-0.732	nt
O=C1NC[C@H](c2ccccc2)N(CCc2cccc(F)c2)C1=O	nt	nt	nt	0.327	nt
CCn1cc(C(=O)OCc2ccccc2)c(=O)c2ccc(C)nc21	-0.04	-11.9	-0.3	-0.0223	6.6
CCc1nc(C)cn1S(=O)(=O)c1cc(Br)c(C)cc1OC	0.37	-0.9	1.7	nt	10.4
Cc1cc(C)cc(-n2nnc(C(=O)NCc3ccccc3)c2N)c1	-0.51	2.5	-0.8	-0.0237	-1.5
Cc1ccccc1NS(=O)(=O)c1cc(S(C)(=O)=O)ccc1Cl	0.02	nt	nt	1.46	9.4
CCO[C@@H]1OC(C(=O)NCc2ccccc2)=C[C@H](c2ccc(C(F)(F)F)cc2)[C@H]1CCCO	nt	nt	nt	-2.85	nt
CCOC(=O)c1cc2c(C)n(-c3ccc(C)cc3)c(C)c2ccc1=O	-0.67	16.4	-8.8	-7.39*	nt
Cc1ccccc1NS(=O)(=O)c1cc(C(=O)Nc2ccccc2-c2ccccc2)ccc1Cl	-1.34	10.1	3.5	-3.39*	nt
CCN(CC)C(=O)c1ccc2c3c(cccc13)C(=O)N(CCc1ccc(OC)c(OC)c1)C2=O	nt	5.6	4.9	nt	nt
COc1ccc(Cc2c(O)nc(SC)n(C(C)=O)c2=O)cc1	0.17	-11.3	1.3	-0.347	25.4*
CCN1N=C(c2ccccc2)Cn2c1nc1ccccc12	0.96	17.8	-0.7	1.14	nt
CC1(C)Cc2c(sc3c2c2ncnn2c2nnc(SCC(=O)NCc4ccco4)n32)CO1	0.09	-12.0	2.5	2.6	2.6
COc1ccc(S(=O)(=O)N2CCN(CC(=O)Nc3cc(OC)cc(OC)c3)CC2)cc1	-0.76	nt	nt	nt	13.6
CC(C(=O)NC1CCCC1)N(C(=O)c1ccc(-c2ccccc2)[nH]1)c1ccccc1F (configuration not stated)	-2.09	nt	nt	-6.01*	nt
O=C(NCc1ccco1)c1ccccc1NS(=O)(=O)c1ccc(Br)s1	-1.7	nt	nt	-6.14*	nt
CC/C(C)=N/Nc1cccc([N+](=O)[O-])c1	nt	-7.6	1.4	nt	nt
